Measured values: PubChem BioAssay (NCATS)
Results filed as inconclusive are left out. Where a call stands in place of a potency, no number is given. Activity calls are given as the source filed them. The call rests on the fitted dose curve; in most records, active means well fitted curve in the direction sought with a large enough effect; inconclusive means small, poorly fitted or top-dose-only effect, or another doubt; inactive means no such curve, though single readings can be large; an effect the other way counts as inactive or inconclusive.

Target: Pyruvate kinase PKM (Homo sapiens) (UniProt P14618)
Experiment: qHTS Assay for Inhibitors of Human Muscle Pyruvate Kinase (AID 958)
Conditions: purified human PKM enzyme activity; series mostly up to 57.5 µM
How it was run: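 ATP production by PKM2 detected via luciferase luminescence after 1 h room-temperature reaction (0.1 nM enzyme, PEP at Km 0.5 mM, ADP 0.1 mM, pH 7.2 imidazole buffer). Inhibition scaled to no-enzyme control; activation referenced to 0.3 nM enzyme wells.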

Pyruvate kinase PKM (Homo sapiens), sequence (P14618 whole entry, looked up): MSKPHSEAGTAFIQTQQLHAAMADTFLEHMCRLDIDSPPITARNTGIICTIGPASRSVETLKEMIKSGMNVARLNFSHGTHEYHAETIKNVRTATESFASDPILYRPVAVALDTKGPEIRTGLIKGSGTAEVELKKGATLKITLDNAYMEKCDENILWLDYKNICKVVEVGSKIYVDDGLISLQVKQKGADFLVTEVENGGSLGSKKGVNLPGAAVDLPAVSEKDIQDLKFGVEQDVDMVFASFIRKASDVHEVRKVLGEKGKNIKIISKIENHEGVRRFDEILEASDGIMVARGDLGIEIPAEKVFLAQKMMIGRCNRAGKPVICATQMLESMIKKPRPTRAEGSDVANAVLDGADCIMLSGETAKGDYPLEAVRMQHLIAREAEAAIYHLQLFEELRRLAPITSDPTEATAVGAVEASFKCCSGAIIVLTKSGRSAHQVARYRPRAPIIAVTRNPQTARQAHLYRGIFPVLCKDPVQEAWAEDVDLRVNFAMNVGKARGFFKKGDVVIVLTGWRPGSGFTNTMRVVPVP

Compound | Potency
COc1ccc(/C=C/C(=O)Nc2ccccc2C(=O)O)cc1OC | 20 µM (active)
Oc1cc2c(cc1O)CN(C(=S)NCCc1ccc(Cl)cc1)CCC2 | inactive
Cc1ccc(O)c(N=Nc2ccccc2)n1 | 6.31 µM (active)
CN=c1nc(-c2ccccc2)n(-c2ccccc2)s1 | 25.1 µM (active)

Target: Pyruvate kinase (Leishmania mexicana) (UniProt Q27686)
Experiment: qHTS Validation Assay for Activators of Leishmania Mexicana Pyruvate Kinase (AID 959)
Conditions: purified L. mexicana pyruvate kinase, enzyme activity; series mostly up to 57.5 µM
How it was run: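 Luminescent ATP detection (PKLight) after a 1 h room-temperature reaction of 0.2 nM LmPYK E451W mutant with 0.5 mM PEP and 0.1 mM ADP at pH 7.2. Activity is normalized to DMSO-only control wells.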

Pyruvate kinase (Leishmania mexicana), sequence (Q27686 2-499 E452W): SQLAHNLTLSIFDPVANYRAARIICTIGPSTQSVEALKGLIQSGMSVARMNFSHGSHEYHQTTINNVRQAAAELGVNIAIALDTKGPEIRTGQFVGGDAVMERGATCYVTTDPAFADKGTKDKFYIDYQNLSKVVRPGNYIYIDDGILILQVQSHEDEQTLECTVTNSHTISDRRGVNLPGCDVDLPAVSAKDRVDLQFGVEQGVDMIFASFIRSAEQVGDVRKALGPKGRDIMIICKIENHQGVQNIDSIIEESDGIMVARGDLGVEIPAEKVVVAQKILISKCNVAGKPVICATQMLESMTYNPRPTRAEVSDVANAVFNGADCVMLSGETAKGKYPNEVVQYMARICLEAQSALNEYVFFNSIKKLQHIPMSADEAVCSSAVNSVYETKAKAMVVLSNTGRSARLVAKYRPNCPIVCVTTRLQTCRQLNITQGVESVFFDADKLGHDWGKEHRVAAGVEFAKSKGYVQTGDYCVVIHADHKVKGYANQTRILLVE

Compound | Potency
COc1ccc(/C=C/C(=O)Nc2ccccc2C(=O)O)cc1OC | inactive
NC(N)=NC(=O)c1nc(Cl)c(N2CCCCCC2)nc1N | inactive
CN1CCc2cc(NC(=O)Nc3cccnc3)ccc21 | inactive
O=C(Nc1cccc(C(=O)Nc2ccc(S(=O)(=O)O)c3cc(S(=O)(=O)O)cc(S(=O)(=O)O)c23)c1)Nc1cccc(C(=O)Nc2ccc(S(=O)(=O)O)c3cc(S(=O)(=O)O)cc(S(=O)(=O)O)c23)c1 | 0.398 µM (active)
O=C(Nc1ccccc1)c1cc([N+](=O)[O-])ccc1Cl | inactive
Cc1ccc(O)c(N=Nc2ccccc2)n1 | inactive
Cc1cc(NC(=O)Nc2ccc3c(ccn3C)c2)sn1 | inactive
CN=c1nc(-c2ccccc2)n(-c2ccccc2)s1 | inactive
